# Measurements: PubChem BioAssay (NCI)
# Compounds without any hit were thinned out: in the full panel of roughly 83,000, 20% have a hit.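 Single-dose data. Exposure time 48 hours. Values below 10 considered active.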 A number with no mark means an inactive call. The source made the active and inactive calls.
# Columns and labels:
# Assay in all cases: NCI-60 one-dose screen, 48 h (100 = growth as untreated, 0 = no growth, -100 = all killed)
# Conditions in all cases: 10 µM unless noted
# [1] = system: SR leukemia
# [2] = system: RPMI-8226 leukemia
# [3] = system: OVCAR-8 ovarian
# [4] = system: OVCAR-5 ovarian
# [5] = system: OVCAR-4 ovarian
# [6] = system: SK-OV-3 ovarian
# [7] = system: IGROV1 ovarian
# [8] = system: OVCAR-3 ovarian
# [9] = system: HS 578T breast
# [10] = system: NCI/ADR-RES ovarian
Compound,growth [1],growth [2],growth [3],growth [4],growth [5],growth [6],growth [7],growth [8],growth [9],growth [10]
CCOC(=O)c1c(C)nc2ccccc2c1/C=C/c1cccs1,68.6%,50.7%,74.8%,87.8%,40.4%,75.9%,72.1%,82.7%,98.9%,43.5%
CCCCC#Cc1c(I)n(C)c(=O)[nH]c1=O,-35.9% (active),19.2%,-12.4% (active),80.2%,-80.2% (active),95.5%,-92.5% (active),–,-6.87% (active),85.7%
C=C1C(=O)O[C@H]2[C@H]1CC/C(Cn1cc(CCC)nn1)=C\CC[C@@]1(C)O[C@@H]21,0.0381% (active),26.9%,23.7%,68.2%,40.3%,111%,41%,–,69.1%,73.1%
N#C/C(=C\c1ccc(-c2cccc(C(F)(F)F)c2)o1)c1ccccc1,86.3%,90.9%,101%,96.9%,79%,84.7%,59.9%,95.6%,86.7%,101%
CC1(C)CC2=C3C=C[C@@H]4[C@@]5(C)CCC(=O)C(C)(C)[C@@H]5CC[C@@]4(C)[C@]3(C)CC[C@@]2(C(=O)O)C[C@H]1O,24.4%,-7.05% (active),32.6%,74.4%,24.4%,1% (active),16.5%,11.6%,58.1%,33.3%
CN1CCN(CCOc2ccc(-c3cnc4c(-c5cccc(F)c5F)cnn4c3)cc2)CC1,-1.72% (active),-30.5% (active),4.29% (active),116%,-49.8% (active),108%,81.7%,-52.6% (active),103%,8.9% (active)
CN1CCN(c2ccc3nc4c(nc3c2C(F)(F)F)C(=O)c2ncccc2C4=O)CC1,-27.2% (active),27.6%,-10.9% (active),-90.4% (active),-91.1% (active),29.7%,-32.6% (active),-27.9% (active),-16% (active),10.1%
CC1C(/C=N/NC(N)=S)C(C#N)(C#N)C1(C#N)C#N (stereo not drawn),85.6%,96.6%,101%,116%,103%,95.8%,109%,107%,91.7%,110%
CCOC(=O)CC1CSC(Nc2ccccc2)=N1 (stereo not drawn),98.5%,105%,101%,104%,112%,105%,103%,102%,103%,99.8%
